# Assay results reported in the supplement of paper PMC4466140.
# Experiments:
# Assay in all cases: SPOT peptide array binding signal intensity (averaged, normalized) (arbitrary units (background-subtracted, floor 0; scale differs between SH3 domains)); higher = stronger binding of the SH3 domain to the peptide
# AgAbp1 = molecular target: AgAbp1
# Method in brief: (§1)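 GST-fused SH3 domains from four yeast species were expressed in E. coli BL21(DE3), purified on glutathione Sepharose and incubated at 10 μg/ml overnight at 4°C in TBS-based blocking buffer on cellulose membranes carrying synthetic 15-mer peptides, with cysteines replaced by serines. Bound protein was detected with anti-GST antibody, an HRP anti-mouse secondary and luminol, then imaged and quantified with Genespotter. Binding signal is the normalized, background-subtracted spot intensity averaged over replicates, in arbitrary units that differ between domains.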
# AgBbc1 = molecular target: AgBbc1
# Method in brief: as §1
# AgBem1-D1 = molecular target: AgBem1-D1
# Method in brief: as §1
# AgBzz1-D1 = molecular target: AgBzz1-D1
# Method in brief: as §1
# AgBzz1-D2 = molecular target: AgBzz1-D2
# Method in brief: as §1
# AgCyk3 = molecular target: AgCyk3
# Method in brief: as §1
# AgFus1 = molecular target: AgFus1
# Method in brief: as §1
# AgHof1 = molecular target: AgHof1
# Method in brief: as §1
# AgHse1 = molecular target: AgHse1
# Method in brief: as §1
# AgLsb1 = molecular target: AgLsb1
# Method in brief: as §1
# AgLsb4 = molecular target: AgLsb4
# Method in brief: as §1
# AgMyo5 = molecular target: AgMyo5
# Method in brief: as §1
# AgNbp2 = molecular target: AgNbp2
# Method in brief: as §1
# AgRvs167 = molecular target: AgRvs167
# Method in brief: as §1
# AgSho1 = molecular target: AgSho1
# Method in brief: as §1
# AgSla1-D1-D2 = molecular target: AgSla1-D1-D2
# Method in brief: as §1
# AgSla1-D3 = molecular target: AgSla1-D3
# Method in brief: as §1
# CaAbp1-D1 = molecular target: CaAbp1-D1
# Method in brief: as §1
# CaAbp1-D2 = molecular target: CaAbp1-D2
# Method in brief: as §1
# CaBbc1 = molecular target: CaBbc1
# Method in brief: as §1
# CaBem1-D1 = molecular target: CaBem1-D1
# Method in brief: as §1
# CaBzz1-D1 = molecular target: CaBzz1-D1
# Method in brief: as §1
# CaBzz1-D2 = molecular target: CaBzz1-D2
# Method in brief: as §1
# CaCyk3 = molecular target: CaCyk3
# Method in brief: as §1
# CaFus1 = molecular target: CaFus1
# Method in brief: as §1
# CaHof1 = molecular target: CaHof1
# Method in brief: as §1
# CaHse1 = molecular target: CaHse1
# Method in brief: as §1
# CaLsb1 = molecular target: CaLsb1
# Method in brief: as §1
# CaLsb4 = molecular target: CaLsb4
# Method in brief: as §1
# CaMyo5 = molecular target: CaMyo5
# Method in brief: as §1
# SpBzz1-D2 = molecular target: SpBzz1-D2
# Method in brief: as §1
# SpCyk3 = molecular target: SpCyk3
# Method in brief: as §1
# SpHof1 = molecular target: SpHof1
# Method in brief: as §1
# SpHof1-2 = molecular target: SpHof1-2
# Method in brief: as §1
# SpHof1-3 = molecular target: SpHof1-3
# Method in brief: as §1
# SpHse1 = molecular target: SpHse1
# Method in brief: as §1
# SpLsb1 = molecular target: SpLsb1
# Method in brief: as §1
# SpLsb4 = molecular target: SpLsb4
# Method in brief: as §1
# SpMyo1 = molecular target: SpMyo1
# Method in brief: as §1
# SpNbp2 = molecular target: SpNbp2
# Method in brief: as §1
# SpPex13 = molecular target: SpPex13
# Method in brief: as §1
# SpRvs167 = molecular target: SpRvs167
# Method in brief: as §1
# SpSla1-D1-D2 = molecular target: SpSla1-D1-D2
# Method in brief: as §1
# SpSla1-D3 = molecular target: SpSla1-D3
# Method in brief: as §1
# CaNbp2 = molecular target: CaNbp2
# Method in brief: as §1
# CaRvs167 = molecular target: CaRvs167
# Method in brief: as §1
# CaRvs167-3 = molecular target: CaRvs167-3
# Method in brief: as §1
# CaSho1 = molecular target: CaSho1
# Method in brief: as §1
# CaSla1-D1-D2 = molecular target: CaSla1-D1-D2
# Method in brief: as §1
# CaSla1-D3 = molecular target: CaSla1-D3
# Method in brief: as §1
# ScAbp1 = molecular target: ScAbp1
# Method in brief: as §1
# ScBbc1 = molecular target: ScBbc1
# Method in brief: as §1
# ScBem1-D1 = molecular target: ScBem1-D1
# Method in brief: as §1
# ScBzz1-D1 = molecular target: ScBzz1-D1
# Method in brief: as §1
# ScBzz1-D2 = molecular target: ScBzz1-D2
# Method in brief: as §1
# ScCyk3 = molecular target: ScCyk3
# Method in brief: as §1
# ScFus1 = molecular target: ScFus1
# Method in brief: as §1
# ScHof1 = molecular target: ScHof1
# Method in brief: as §1
# ScHse1 = molecular target: ScHse1
# Method in brief: as §1
# ScLsb1 = molecular target: ScLsb1
# Method in brief: as §1
# ScLsb2 = molecular target: ScLsb2
# Method in brief: as §1
# ScLsb3 = molecular target: ScLsb3
# Method in brief: as §1
# ScLsb4 = molecular target: ScLsb4
# Method in brief: as §1
# ScMyo3 = molecular target: ScMyo3
# Method in brief: as §1
# ScMyo5 = molecular target: ScMyo5
# Method in brief: as §1
# ScNbp2 = molecular target: ScNbp2
# Method in brief: as §1
# ScPex13 = molecular target: ScPex13
# Method in brief: as §1
# ScRvs167 = molecular target: ScRvs167
# Method in brief: as §1
# ScSho1 = molecular target: ScSho1
# Method in brief: as §1
# ScSla1-D1-D2 = molecular target: ScSla1-D1-D2
# Method in brief: as §1
# ScSla1-D3 = molecular target: ScSla1-D3
# Method in brief: as §1
# SpAbp1-D1 = molecular target: SpAbp1-D1
# Method in brief: as §1
# SpBbc1 = molecular target: SpBbc1
# Method in brief: as §1
# SpBzz1-D1 = molecular target: SpBzz1-D1
# Method in brief: as §1
binder,measurement,setting,value
KRRAPPPVPKKPSSR,SPOT peptide array binding signal intensity,AgAbp1,5310
same,SPOT peptide array binding signal intensity,AgBbc1,1320
same,SPOT peptide array binding signal intensity,AgBem1-D1,274
same,SPOT peptide array binding signal intensity,AgBzz1-D1,2790
same,SPOT peptide array binding signal intensity,AgBzz1-D2,1090
same,SPOT peptide array binding signal intensity,AgCyk3,4
same,SPOT peptide array binding signal intensity,AgFus1,42.5
same,SPOT peptide array binding signal intensity,AgHof1,358
same,SPOT peptide array binding signal intensity,AgHse1,332
same,SPOT peptide array binding signal intensity,AgLsb1,650
same,SPOT peptide array binding signal intensity,AgLsb4,374
same,SPOT peptide array binding signal intensity,AgMyo5,37
same,SPOT peptide array binding signal intensity,AgNbp2,6190
same,SPOT peptide array binding signal intensity,AgRvs167,106
same,SPOT peptide array binding signal intensity,AgSho1,886
same,SPOT peptide array binding signal intensity,AgSla1-D1-D2,107
same,SPOT peptide array binding signal intensity,AgSla1-D3,1230
same,SPOT peptide array binding signal intensity,CaAbp1-D1,5770
same,SPOT peptide array binding signal intensity,CaAbp1-D2,7000
same,SPOT peptide array binding signal intensity,CaBbc1,2030
same,SPOT peptide array binding signal intensity,CaBem1-D1,95
same,SPOT peptide array binding signal intensity,CaBzz1-D1,7240
same,SPOT peptide array binding signal intensity,CaBzz1-D2,4490
same,SPOT peptide array binding signal intensity,CaCyk3,458
same,SPOT peptide array binding signal intensity,CaFus1,308
same,SPOT peptide array binding signal intensity,CaHof1,0.75
same,SPOT peptide array binding signal intensity,CaHse1,1600
same,SPOT peptide array binding signal intensity,CaLsb1,≤ 0
same,SPOT peptide array binding signal intensity,CaLsb4,2400
same,SPOT peptide array binding signal intensity,CaMyo5,4.75
FYHRPAPKPPVTKKV,SPOT peptide array binding signal intensity,SpBzz1-D2,2.5
same,SPOT peptide array binding signal intensity,SpCyk3,2
same,SPOT peptide array binding signal intensity,SpHof1,12.5
same,SPOT peptide array binding signal intensity,SpHof1-2,≤ 0
same,SPOT peptide array binding signal intensity,SpHof1-3,≤ 0
same,SPOT peptide array binding signal intensity,SpHse1,≤ 0
same,SPOT peptide array binding signal intensity,SpLsb1,8
same,SPOT peptide array binding signal intensity,SpLsb4,54
same,SPOT peptide array binding signal intensity,SpMyo1,132
same,SPOT peptide array binding signal intensity,SpNbp2,9
same,SPOT peptide array binding signal intensity,SpPex13,6
same,SPOT peptide array binding signal intensity,SpRvs167,9.33
same,SPOT peptide array binding signal intensity,SpSla1-D1-D2,≤ 0
same,SPOT peptide array binding signal intensity,SpSla1-D3,≤ 0
IHTRRPSSTSQYLIR,SPOT peptide array binding signal intensity,AgAbp1,235
same,SPOT peptide array binding signal intensity,AgBbc1,354
same,SPOT peptide array binding signal intensity,AgBem1-D1,254
same,SPOT peptide array binding signal intensity,AgBzz1-D1,73.5
same,SPOT peptide array binding signal intensity,AgBzz1-D2,58.5
same,SPOT peptide array binding signal intensity,AgCyk3,4
same,SPOT peptide array binding signal intensity,AgFus1,406
same,SPOT peptide array binding signal intensity,AgHof1,44.2
same,SPOT peptide array binding signal intensity,AgHse1,202
same,SPOT peptide array binding signal intensity,AgLsb1,242
same,SPOT peptide array binding signal intensity,AgLsb4,32
same,SPOT peptide array binding signal intensity,AgMyo5,194
same,SPOT peptide array binding signal intensity,AgNbp2,106
same,SPOT peptide array binding signal intensity,AgRvs167,1.33
same,SPOT peptide array binding signal intensity,AgSho1,22.5
same,SPOT peptide array binding signal intensity,AgSla1-D1-D2,44
same,SPOT peptide array binding signal intensity,AgSla1-D3,11.8
same,SPOT peptide array binding signal intensity,CaAbp1-D1,732
same,SPOT peptide array binding signal intensity,CaAbp1-D2,571
same,SPOT peptide array binding signal intensity,CaBbc1,415
same,SPOT peptide array binding signal intensity,CaBem1-D1,43
same,SPOT peptide array binding signal intensity,CaBzz1-D1,249
same,SPOT peptide array binding signal intensity,CaBzz1-D2,267
same,SPOT peptide array binding signal intensity,CaCyk3,17
same,SPOT peptide array binding signal intensity,CaFus1,699
same,SPOT peptide array binding signal intensity,CaHof1,0.5
same,SPOT peptide array binding signal intensity,CaHse1,110
same,SPOT peptide array binding signal intensity,CaLsb1,22
same,SPOT peptide array binding signal intensity,CaLsb4,150
same,SPOT peptide array binding signal intensity,CaMyo5,208
same,SPOT peptide array binding signal intensity,CaNbp2,94.5
same,SPOT peptide array binding signal intensity,CaRvs167,19.7
same,SPOT peptide array binding signal intensity,CaRvs167-3,69.5
same,SPOT peptide array binding signal intensity,CaSho1,369
same,SPOT peptide array binding signal intensity,CaSla1-D1-D2,126
same,SPOT peptide array binding signal intensity,CaSla1-D3,15.8
same,SPOT peptide array binding signal intensity,ScAbp1,97.5
same,SPOT peptide array binding signal intensity,ScBbc1,144
same,SPOT peptide array binding signal intensity,ScBem1-D1,40.5
same,SPOT peptide array binding signal intensity,ScBzz1-D1,50
same,SPOT peptide array binding signal intensity,ScBzz1-D2,50.5
same,SPOT peptide array binding signal intensity,ScCyk3,35
same,SPOT peptide array binding signal intensity,ScFus1,593
same,SPOT peptide array binding signal intensity,ScHof1,1
same,SPOT peptide array binding signal intensity,ScHse1,465
same,SPOT peptide array binding signal intensity,ScLsb1,3
same,SPOT peptide array binding signal intensity,ScLsb2,162
same,SPOT peptide array binding signal intensity,ScLsb3,158
same,SPOT peptide array binding signal intensity,ScLsb4,6.5
same,SPOT peptide array binding signal intensity,ScMyo3,82
same,SPOT peptide array binding signal intensity,ScMyo5,243
same,SPOT peptide array binding signal intensity,ScNbp2,267
same,SPOT peptide array binding signal intensity,ScPex13,10.8
same,SPOT peptide array binding signal intensity,ScRvs167,19.8
same,SPOT peptide array binding signal intensity,ScSho1,585
same,SPOT peptide array binding signal intensity,ScSla1-D1-D2,172
same,SPOT peptide array binding signal intensity,ScSla1-D3,14.5
same,SPOT peptide array binding signal intensity,SpAbp1-D1,826
same,SPOT peptide array binding signal intensity,SpBbc1,60
same,SPOT peptide array binding signal intensity,SpBzz1-D1,632
same,SPOT peptide array binding signal intensity,SpBzz1-D2,6.5
same,SPOT peptide array binding signal intensity,SpCyk3,10
same,SPOT peptide array binding signal intensity,SpHof1,51
same,SPOT peptide array binding signal intensity,SpHof1-2,10.5
same,SPOT peptide array binding signal intensity,SpHof1-3,669
same,SPOT peptide array binding signal intensity,SpHse1,352
same,SPOT peptide array binding signal intensity,SpLsb1,292
same,SPOT peptide array binding signal intensity,SpLsb4,138
same,SPOT peptide array binding signal intensity,SpMyo1,138
same,SPOT peptide array binding signal intensity,SpNbp2,96.5
same,SPOT peptide array binding signal intensity,SpPex13,10
same,SPOT peptide array binding signal intensity,SpRvs167,31.3
same,SPOT peptide array binding signal intensity,SpSla1-D1-D2,2
same,SPOT peptide array binding signal intensity,SpSla1-D3,6
